Only some compounds are listed: those with a hit (about 7% of all), similar ones and a draw of the others.
PI5P4K alpha inh: PI5P4K alpha (human) kinase inhibition | max response, % | AID 652105 | actives 1.2% (n = 330,000) | PI5P4Kalpha enzyme, ADP-Glo luminescence, 60 min; stronger effect = lower value; active = max response of -50% or lower; inconclusive = between -30% and -50%; inactive = -30% or higher; note: value at the top dose of about 77 µM; % is set by controls: 0 for no effect and ±100 for the full control effect
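Luminescence from ADP-Glo served as readout of PI5P4Kalpha activity in a qHTS format. Reaction: enzyme, substrate, compound, ATP at 5 microM final, 60 min at RT.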
PLK1 PBD block: PLK1 (human) polo-box domain binding inhibition. P53350. Plk1 PBD binding of FITC phosphopeptide, fluorescence polarization. Potency, µM, for the others: max response, negative = inhibition, actives largely listed as inhibitors. actives 2.8% (n = 360,000); note: potency is the fitted concentration of half-maximal effect; series mostly up to about 57 µM; % is set by controls: 0 for no effect and ±100 for the full control effect; nearly all actives have a fitted effect of over 65% in size
BAZ2B block: inhibitors of human BAZ2B bromodomain | actives 4.4% (n = 360,000) | Potency, µM (series often up to 114 µM), for the others: top-dose activity change, negative = inhibition, actives largely listed as inhibitors | AID 504333 | AlphaScreen BAZ2B-H3K14Ac peptide displacement; note: potency is the fitted concentration of half-maximal effect; % is set by controls: 0 for no effect and ±100 for the full control effect; nearly all actives have a fitted effect of over 60% in size
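AlphaScreen luminescence quantifies BAZ2B engagement of H3K14Ac peptide; the protein and biotinylated peptide are both at 50 nM final, buffer PBS pH 7.4 with 0.01% Tween-20, all steps at room temperature.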
GCN5L2 inh: inhibitors of human GCN5L2 histone acetyltransferase | actives 0.21% (n = 390,000) | Potency, µM (titrated, usually from 58.9 µM), for inactives: at the highest dose activity change, negative = inhibition, actives largely listed as inhibitors | GCN5L2 HAT assay, ThioGlo1 CoA-SH fluorescence | Q92830 | AID 504327; note: potency is the fitted concentration of half-maximal effect; % is set by controls: 0 for no effect and ±100 for the full control effect
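Titration-based screen in which CoA formation is detected via maleimide probe ThioGlo1 (50uM) turning fluorescent on thiol reaction; substrates H3(1-25) 75uM and acetyl-CoA 70uM, GCN5L2 20nM, 20 min incubation at room temperature.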
JMJD2A Tudor: inhibitors of human JMJD2A Tudor domain; AlphaScreen JMJD2A-Tudor / H3K4me3 peptide binding; Potency, µM (titrated, usually from 114 µM), for the others: at the highest dose activity change, negative = inhibition, hits mostly inhibitors; actives 4.4% (n = 390,000); note: potency is the fitted concentration of half-maximal effect; % is set by controls: 0 for no effect and ±100 for the full control effect; nearly all actives have a fitted effect of over 50% in size
HP1b chromo inh: inhibitors of HP1-beta chromodomain binding to methylated histone tails | P83916 | Potency, µM (doses to about 114 µM), for inactives: at the highest dose activity change, negative = inhibition, actives largely listed as inhibitors | AID 540317 | actives 0.56% (n = 390,000) | AlphaScreen HP1-beta / biotin-H3K9me3 peptide binding; note: potency is the fitted concentration of half-maximal effect; nearly all actives have a fitted effect of over 70% in size
Target sequence (P83916 whole entry, looked up): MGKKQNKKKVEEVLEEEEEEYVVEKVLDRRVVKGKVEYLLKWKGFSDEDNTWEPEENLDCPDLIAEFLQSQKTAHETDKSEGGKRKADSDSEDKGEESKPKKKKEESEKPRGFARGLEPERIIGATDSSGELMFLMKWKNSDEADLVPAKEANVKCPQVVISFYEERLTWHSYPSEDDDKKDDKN
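Compound inhibition of the preformed complex between 50 nM HP1-beta and 50 nM biotinylated H3K9me3 peptide was read by AlphaScreen. Buffer was PBS pH 7.4 with 0.01% Tween-20. Incubations ran 30 min at room temperature, with 10 ug/mL donor/acceptor beads.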
Active calls of the source: *; u = inconclusive; x = no result given; [ ] = dose if it differs, or a comment. Unless noted, calls come from the whole dose curve; as a rule, active = well fitted curve in the direction sought with a large enough effect; inconclusive = small, poorly fitted or top-dose-only effect, or another doubt; inactive = no such curve, though single readings can be large; an effect the other way counts as inactive or inconclusive.

SMILES	PI5P4K alpha inh	PLK1 PBD block	BAZ2B block	GCN5L2 inh	JMJD2A Tudor	HP1b chromo inh
Cc1cccc2c1-c1sc(C(=O)NCCc3ccc(Cl)cc3)cc1CO2	x	x	2%	-27%	u	1%
COCCn1c(SCC(=O)NNC(=O)Cc2ccccc2)nc2ccccc2c1=O	-4	-16%	-15%	-1%	-5%[11.4 µM]	53%
COc1ccc(CN(C)CC(=O)Nc2sc3c(c2C#N)CCC3)cc1OC	4	-1%	u	-3%	-24%	15%
CSc1ccc(C2C(C#N)=C(N)N(c3ccccc3)C3=C2C(=O)CCC3)cc1 (stereo not drawn)	-11	0%	u	-2%	u	-9%
CCC(=O)N1CCc2cc(S(=O)(=O)NCCC(=O)Nc3ccc(N(CC)CC)cc3C)ccc21	x	x	x	-10%	u	-14%
COc1ccc(C(=O)NC2CC(C)(C)Cc3c2cnn3-c2ccccc2)cc1OC (stereo not drawn)	-1	-7%	-24%	-27%	-22%	27%
COC(=O)c1ccc(NC(=O)c2ccccc2N(C)S(=O)(=O)c2ccccc2)cc1	-18	24µM*	8%	1%	-19%[11.4 µM]	-4%
C=C1c2c(Cl)ccc(O)c2C(O)=C2C(=O)[C@@]3(O)C(O)=C(C(N)=O)C(=O)[C@@H](N(C)C)[C@@H]3[C@@H](O)[C@H]12	x	x	x	6.3µM*	x	x
COc1ccc(-c2cc(=O)c3ccccc3o2)cc1	3	-19%	2%	u	-21%	28%
CCOc1ccc(N=C2NN=C(c3cc(C)n(CC4CCCO4)c3C)CS2)cc1 (stereo not drawn)	-19	-23%	71µM*	1%	u	u
O=C(CN1CCCN(S(=O)(=O)c2ccc(F)cc2)CC1)Nc1c(Cl)cccc1Cl	-1	-16%	-1%	-1%	-6%	5%
Cc1ccccc1C(=O)Nc1cc(NC(=O)c2ccccc2C)cc(C(=O)O)c1	6	-7%	-4%	-10%	-3%	8%
O=C(Nc1nnc([C@H]2C[C@H](O)[C@@H](CO)O2)s1)NC(c1ccccc1)c1ccccc1	-2	-14%	x	x	x	x
Cc1ccc(NCc2nnc(SCC(=O)N(Cc3ccccc3)C(C)(C)C)o2)c(C)c1	x	-2%	u	-8%	u	-13%
CCCCCCCc1ccc(-c2ccc(O)cc2)nc1	5	24µM*	-37%	-20%	-10%[11.4 µM]	u
COc1ccc(CCN(C)S(=O)(=O)c2cn(C)c(=O)n(C)c2=O)cc1OC	1	-7%	15%	-5%	-11%	43%
CC1(C)SCC(C(=O)O)NC1=O (stereo not drawn)	-12	21µM*	-20%	-10%	-28%	-11%
Cc1ccc(OCC(=O)NNC(=O)Cc2ccc(S(=O)(=O)N3CCOCC3)s2)cc1	-61*	-10%	-7%	-22%	-23%	2%
O=C1C2=C(Nc3ccccc3SC2c2c(F)cccc2Cl)c2ccccc21 (stereo not drawn)	x	x	x	-6%	13µM*	u
O=C(CCn1c(=S)[nH]c2ccccc2c1=O)NCC1CCCO1 (stereo not drawn)	x	-6%	1%	-24%	50µM*	41%
CC(=O)N1c2ccc(S(=O)(=O)NCC3CCC(C(=O)NC4CCCCC4C)CC3)cc2CC1C (stereo not drawn)	-1	27µM*	-4%	-13%	u	17%
COc1ccc(S(=O)(=O)N2CCN(Cc3ccc(Cl)cc3)CC2)cc1	x	-1%	u	-7%	10µM*	u
NC(=S)N/N=C/c1ccc(-c2ccc(Cl)c(Cl)c2)o1	-27	-14%	u	-2%	-28%	3%
O=C(COC(=O)c1cc([N+](=O)[O-])ccc1N1CCOCC1)Nc1c(Cl)cccc1C(F)(F)F	5	-3%	-8%	-6%	-6%	20%
CC1=CC(C)(C)n2c(O)c(N=N)c3c(C)c(C)cc1c32	23	-11%	35µM*	-9%	u	u
SMILES	PI5P4K alpha inh	PLK1 PBD block	BAZ2B block	GCN5L2 inh	JMJD2A Tudor	HP1b chromo inh
CCN(CC)C(=O)n1c(Cc2ccccc2)nc2ccccc21	6	-3%	10%	-5%	-10%	41%
CCOCCCNCC(=O)NCC1CCCCC1	-3	-2%	50µM*	-2%	20µM*	u
Cc1c(C(=O)N(C)C)sc2nc(-c3ccccn3)[nH]c(=O)c12	-9	-30%	10µM*	-6%	50µM*	8%
CCOc1cccc(NC(=O)/C(C#N)=C/c2cccnc2)c1	-2	u	-5%	-28%	-13%	19%
COc1cc2c(cc1OC)CN(c1nc(CN3CCOCC3)nc3sc4c(c13)CCC(C)C4)CC2 (stereo not drawn)	-5	-3%	32µM*	-4%	25µM*	u
CC(CNC(=O)c1csc2c1CCCCC2)c1ccccc1 (stereo not drawn)	x	x	0%	-6%	13%	68%
C=CCn1c(SCc2ccc3c(c2)OCO3)nc2scc(-c3ccco3)c2c1=O	-62*	-21%	u	-1%	-35%	-22%

Screening data as filed in PubChem.
